# Source: article PMC7862700, “An all-to-all approach to the identification of sequence-specific readers for epigenetic DNA modifications on cytosine”
# How the values were obtained:
# Experiment in all cases: DAPPL (digital affinity profiling via proximity ligation, sequencing); 10 mM Tris-HCl pH 7.5, 50 mM NaCl, 1 mM DTT, 4% glycerol, room temperature, 30 min; GST-TFs on glutathione beads, 16-mer random dsDNA library, 0.1% formaldehyde crosslink after washing; high values mean tight binding
# Conditions in all cases: protein: recombinant; tags: N-terminal GST; dsDNA, one strand shown
# FEV = target: T1, FEV (Homo sapiens, UniProt Q99581 1-238)
# T1 sequence: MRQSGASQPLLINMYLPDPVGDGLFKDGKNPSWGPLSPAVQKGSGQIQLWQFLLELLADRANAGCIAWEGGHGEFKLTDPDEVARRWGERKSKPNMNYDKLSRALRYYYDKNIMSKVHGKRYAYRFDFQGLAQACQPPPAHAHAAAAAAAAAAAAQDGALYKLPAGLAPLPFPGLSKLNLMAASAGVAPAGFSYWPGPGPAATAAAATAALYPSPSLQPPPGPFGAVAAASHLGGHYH
# Method in brief: (§1)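 Pools of DNA-barcoded human transcription factors, expressed in yeast as GST fusions on glutathione beads and combined with a tag-only sample, were incubated with 200 nmole of a 16-mer random double-stranded DNA library. Incubation took 30 min at room temperature in Tris/NaCl/DTT/glycerol buffer and was followed by washing, 0.1% formaldehyde crosslinking, proximity ligation (BsaI/T4 ligase, 1 h, 37 °C), PCR amplification and sequencing on an Illumina NextSeq500. Binding signal is the ratio of a hexamer's read frequency for a factor to its frequency for the tag-only sample.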
# ETV5 = ETV5 (Homo sapiens, UniProt P41161 1-510)
# Method in brief: as §1
# SPIC = target: T2, SPIC (Homo sapiens, UniProt Q8N5J4 1-248)
# T2 sequence: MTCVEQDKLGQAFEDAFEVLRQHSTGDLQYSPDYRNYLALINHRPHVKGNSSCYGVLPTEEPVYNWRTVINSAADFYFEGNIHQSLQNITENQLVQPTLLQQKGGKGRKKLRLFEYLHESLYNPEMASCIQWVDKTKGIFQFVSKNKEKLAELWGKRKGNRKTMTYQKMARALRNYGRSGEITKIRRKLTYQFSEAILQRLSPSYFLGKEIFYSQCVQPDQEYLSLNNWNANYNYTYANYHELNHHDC
# Method in brief: as §1
# ELF4 = ELF4 (Homo sapiens, UniProt Q99607 1-663)
# Method in brief: as §1
# ELK4 = target: T3, ELK4 (Homo sapiens, UniProt P28324-2 1-405)
# T3 sequence: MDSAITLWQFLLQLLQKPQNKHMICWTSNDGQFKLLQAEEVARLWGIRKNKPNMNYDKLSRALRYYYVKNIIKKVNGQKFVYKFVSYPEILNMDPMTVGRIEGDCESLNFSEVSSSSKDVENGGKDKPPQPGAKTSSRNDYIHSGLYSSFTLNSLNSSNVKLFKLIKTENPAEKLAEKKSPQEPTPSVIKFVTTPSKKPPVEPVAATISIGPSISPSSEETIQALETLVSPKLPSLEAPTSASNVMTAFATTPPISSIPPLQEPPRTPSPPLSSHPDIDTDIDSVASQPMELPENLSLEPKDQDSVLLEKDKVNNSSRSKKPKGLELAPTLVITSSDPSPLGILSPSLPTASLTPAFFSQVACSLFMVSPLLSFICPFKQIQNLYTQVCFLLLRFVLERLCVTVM
# Method in brief: as §1
# ETV2 = target: T4, ETV2 (Homo sapiens, UniProt O00321 1-342)
# T4 sequence: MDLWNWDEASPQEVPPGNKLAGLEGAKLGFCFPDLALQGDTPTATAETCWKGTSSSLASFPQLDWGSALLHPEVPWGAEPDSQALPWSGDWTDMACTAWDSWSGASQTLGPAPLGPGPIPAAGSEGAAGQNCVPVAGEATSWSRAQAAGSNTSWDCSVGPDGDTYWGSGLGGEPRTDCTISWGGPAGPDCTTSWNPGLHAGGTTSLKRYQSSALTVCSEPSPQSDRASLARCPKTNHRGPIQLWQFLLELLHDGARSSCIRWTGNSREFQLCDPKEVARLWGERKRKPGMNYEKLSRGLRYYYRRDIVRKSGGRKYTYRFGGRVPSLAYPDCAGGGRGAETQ
# Method in brief: as §1
# ELF3 = target: T5, ELF3 (Homo sapiens, UniProt P78545 1-371)
# T5 sequence: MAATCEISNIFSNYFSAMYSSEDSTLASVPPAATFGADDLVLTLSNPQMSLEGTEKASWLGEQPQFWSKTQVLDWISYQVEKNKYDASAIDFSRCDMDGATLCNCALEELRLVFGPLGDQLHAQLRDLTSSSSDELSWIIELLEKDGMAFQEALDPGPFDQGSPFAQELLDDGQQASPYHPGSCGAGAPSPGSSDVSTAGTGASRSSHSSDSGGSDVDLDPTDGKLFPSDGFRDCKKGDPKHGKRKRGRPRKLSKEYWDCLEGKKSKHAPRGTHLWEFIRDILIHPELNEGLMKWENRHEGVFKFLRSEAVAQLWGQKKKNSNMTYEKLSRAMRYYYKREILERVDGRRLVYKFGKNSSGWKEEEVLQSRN
# Method in brief: as §1
# ETV1 = ETV1 (Homo sapiens, UniProt P50549 1-477)
# Method in brief: as §1
# ETV1, sequence (P50549 whole entry): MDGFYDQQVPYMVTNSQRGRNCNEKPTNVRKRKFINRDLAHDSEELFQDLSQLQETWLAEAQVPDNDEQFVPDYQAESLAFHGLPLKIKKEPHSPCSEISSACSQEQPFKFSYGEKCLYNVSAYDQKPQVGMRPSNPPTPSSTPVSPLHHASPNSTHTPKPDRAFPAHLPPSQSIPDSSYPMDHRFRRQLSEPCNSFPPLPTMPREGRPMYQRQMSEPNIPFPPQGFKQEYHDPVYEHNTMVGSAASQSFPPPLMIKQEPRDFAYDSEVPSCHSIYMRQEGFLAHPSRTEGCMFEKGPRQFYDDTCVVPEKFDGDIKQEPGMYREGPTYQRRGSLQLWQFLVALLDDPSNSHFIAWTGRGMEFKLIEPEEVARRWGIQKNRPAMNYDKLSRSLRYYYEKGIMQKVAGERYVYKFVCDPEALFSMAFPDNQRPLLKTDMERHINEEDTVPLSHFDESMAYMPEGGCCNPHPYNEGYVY
# ELF4, sequence (Q99607 whole entry): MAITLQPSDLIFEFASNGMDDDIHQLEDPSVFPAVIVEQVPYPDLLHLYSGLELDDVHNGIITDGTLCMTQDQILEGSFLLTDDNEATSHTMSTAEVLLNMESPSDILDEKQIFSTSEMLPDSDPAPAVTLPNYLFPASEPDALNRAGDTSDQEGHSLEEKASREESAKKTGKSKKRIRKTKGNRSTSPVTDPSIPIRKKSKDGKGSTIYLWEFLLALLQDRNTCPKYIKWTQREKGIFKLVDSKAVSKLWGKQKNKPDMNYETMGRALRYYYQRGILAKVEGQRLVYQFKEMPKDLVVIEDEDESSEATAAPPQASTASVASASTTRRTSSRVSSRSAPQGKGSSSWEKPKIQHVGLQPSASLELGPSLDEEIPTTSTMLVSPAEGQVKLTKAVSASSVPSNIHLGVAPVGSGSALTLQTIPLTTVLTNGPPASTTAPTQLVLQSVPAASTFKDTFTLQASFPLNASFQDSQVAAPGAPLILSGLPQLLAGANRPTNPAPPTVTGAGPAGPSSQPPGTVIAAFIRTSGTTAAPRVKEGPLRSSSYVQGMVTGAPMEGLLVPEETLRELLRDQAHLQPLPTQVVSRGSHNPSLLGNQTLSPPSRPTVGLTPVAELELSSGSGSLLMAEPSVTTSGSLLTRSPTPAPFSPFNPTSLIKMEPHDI
# ETV5, sequence (P41161 whole entry): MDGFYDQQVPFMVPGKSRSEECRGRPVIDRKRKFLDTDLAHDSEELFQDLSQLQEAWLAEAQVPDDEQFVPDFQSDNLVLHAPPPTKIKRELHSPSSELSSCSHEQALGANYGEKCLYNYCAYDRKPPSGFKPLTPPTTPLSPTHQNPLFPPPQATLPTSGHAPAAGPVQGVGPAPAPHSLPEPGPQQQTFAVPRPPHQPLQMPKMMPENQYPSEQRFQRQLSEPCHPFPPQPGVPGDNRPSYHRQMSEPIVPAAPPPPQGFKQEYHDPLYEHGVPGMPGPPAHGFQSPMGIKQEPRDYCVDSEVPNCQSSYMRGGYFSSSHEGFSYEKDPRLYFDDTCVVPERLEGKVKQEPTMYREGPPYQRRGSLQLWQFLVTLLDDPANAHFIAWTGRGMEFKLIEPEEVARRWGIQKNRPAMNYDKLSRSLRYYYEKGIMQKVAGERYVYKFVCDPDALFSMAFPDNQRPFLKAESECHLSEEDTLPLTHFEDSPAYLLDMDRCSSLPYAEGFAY
Sequence,binding signal (FEV),binding signal (ETV5),binding signal (SPIC),binding signal (ELF4),binding signal (ELK4),binding signal (ETV2),binding signal (ELF3),binding signal (ETV1)
TGTCTG,"1.15 fold enrichment (6-mer frequency, TF over GST control)","1.09 fold enrichment (6-mer frequency, TF over GST control)","1.33 fold enrichment (6-mer frequency, TF over GST control)","1.04 fold enrichment (6-mer frequency, TF over GST control)","1.02 fold enrichment (6-mer frequency, TF over GST control)","1.21 fold enrichment (6-mer frequency, TF over GST control)","1.21 fold enrichment (6-mer frequency, TF over GST control)","1.04 fold enrichment (6-mer frequency, TF over GST control)"
CTGCAG,"1.1 fold enrichment (6-mer frequency, TF over GST control)","1.11 fold enrichment (6-mer frequency, TF over GST control)","1.37 fold enrichment (6-mer frequency, TF over GST control)","1.17 fold enrichment (6-mer frequency, TF over GST control)","1.26 fold enrichment (6-mer frequency, TF over GST control)","1.3 fold enrichment (6-mer frequency, TF over GST control)","1.02 fold enrichment (6-mer frequency, TF over GST control)",
AAGTGC,"1.32 fold enrichment (6-mer frequency, TF over GST control)","1.33 fold enrichment (6-mer frequency, TF over GST control)","1.5 fold enrichment (6-mer frequency, TF over GST control)","1.29 fold enrichment (6-mer frequency, TF over GST control)","1.21 fold enrichment (6-mer frequency, TF over GST control)","1.35 fold enrichment (6-mer frequency, TF over GST control)","1.33 fold enrichment (6-mer frequency, TF over GST control)","1.25 fold enrichment (6-mer frequency, TF over GST control)"
CGCTTG,"1.08 fold enrichment (6-mer frequency, TF over GST control)","1.06 fold enrichment (6-mer frequency, TF over GST control)","1.16 fold enrichment (6-mer frequency, TF over GST control)","1.01 fold enrichment (6-mer frequency, TF over GST control)","1 fold enrichment (6-mer frequency, TF over GST control)","1.07 fold enrichment (6-mer frequency, TF over GST control)","1.2 fold enrichment (6-mer frequency, TF over GST control)","1.15 fold enrichment (6-mer frequency, TF over GST control)"
CCAAAC,"1.08 fold enrichment (6-mer frequency, TF over GST control)","1.07 fold enrichment (6-mer frequency, TF over GST control)","1.16 fold enrichment (6-mer frequency, TF over GST control)","1.14 fold enrichment (6-mer frequency, TF over GST control)","1.15 fold enrichment (6-mer frequency, TF over GST control)","1.07 fold enrichment (6-mer frequency, TF over GST control)","1.11 fold enrichment (6-mer frequency, TF over GST control)","1.02 fold enrichment (6-mer frequency, TF over GST control)"
ACACCA,"1.03 fold enrichment (6-mer frequency, TF over GST control)","1.04 fold enrichment (6-mer frequency, TF over GST control)","1.13 fold enrichment (6-mer frequency, TF over GST control)","1.02 fold enrichment (6-mer frequency, TF over GST control)","1.08 fold enrichment (6-mer frequency, TF over GST control)","1.05 fold enrichment (6-mer frequency, TF over GST control)","1.01 fold enrichment (6-mer frequency, TF over GST control)",
GGTTTG,"1.12 fold enrichment (6-mer frequency, TF over GST control)","1.02 fold enrichment (6-mer frequency, TF over GST control)","1.27 fold enrichment (6-mer frequency, TF over GST control)","1.12 fold enrichment (6-mer frequency, TF over GST control)","1.26 fold enrichment (6-mer frequency, TF over GST control)","1.05 fold enrichment (6-mer frequency, TF over GST control)","1.09 fold enrichment (6-mer frequency, TF over GST control)","1.14 fold enrichment (6-mer frequency, TF over GST control)"
ACCCAA,"1.05 fold enrichment (6-mer frequency, TF over GST control)","1.08 fold enrichment (6-mer frequency, TF over GST control)","1.2 fold enrichment (6-mer frequency, TF over GST control)","1.18 fold enrichment (6-mer frequency, TF over GST control)","1.08 fold enrichment (6-mer frequency, TF over GST control)","1.13 fold enrichment (6-mer frequency, TF over GST control)","1.26 fold enrichment (6-mer frequency, TF over GST control)",
CCGCGC,"1.11 fold enrichment (6-mer frequency, TF over GST control)","1.21 fold enrichment (6-mer frequency, TF over GST control)","1.41 fold enrichment (6-mer frequency, TF over GST control)","1.07 fold enrichment (6-mer frequency, TF over GST control)","1.35 fold enrichment (6-mer frequency, TF over GST control)","1.29 fold enrichment (6-mer frequency, TF over GST control)","1.01 fold enrichment (6-mer frequency, TF over GST control)","1.06 fold enrichment (6-mer frequency, TF over GST control)"
